Bioassay records (PubChem)
Rows were chosen to be rich in hits. Some 18% of all compounds tested hit in one or more screens of this group.
TDP1 cell noCPT = qHTS for Inhibitors of human tyrosyl-DNA phosphodiesterase 1 (TDP1): qHTS in cells in absence of CPT. DT40 Tdp1-/- hTDP1 cells, no CPT, ATP luminescence, 48 h. Potency, µM (series often up to 46.2 µM), without a hit: at the top dose activity change, negative = growth inhibition, most hits filed as inhibitors. 420,000 tested, 15% active. AID 686978, 2013; further: potency means the concentration at half of the fitted maximal effect; on the % scale 0 is the no-effect control and ±100 the full control effect; nearly all actives have a fitted effect of over 55% in size
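Camptothecin absent (DMSO only). Human TDP1-complemented DT40 knockout cells, 400 cells/well, 37 °C for minimum 48 hr; ATP measured via CellTiter-Glo, 30 min dark incubation, luminescence.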
TDP1 inh = blocks human tyrosyl-DNA phosphodiesterase 1. Q9NUW8. recombinant TDP1, AlphaScreen DNA substrate cleavage. Potency, µM (doses to about 130 µM), for the others: at the highest dose activity change, negative = inhibition, usual class: inhibitors. AID 485290. 350,000 tested, 0.28% active; further: potency means the concentration at half of the fitted maximal effect; on the % scale 0 is the no-effect control and ±100 the full control effect; nearly all actives have a fitted effect of over 40% in size
Target sequence (Q9NUW8 whole entry, looked up): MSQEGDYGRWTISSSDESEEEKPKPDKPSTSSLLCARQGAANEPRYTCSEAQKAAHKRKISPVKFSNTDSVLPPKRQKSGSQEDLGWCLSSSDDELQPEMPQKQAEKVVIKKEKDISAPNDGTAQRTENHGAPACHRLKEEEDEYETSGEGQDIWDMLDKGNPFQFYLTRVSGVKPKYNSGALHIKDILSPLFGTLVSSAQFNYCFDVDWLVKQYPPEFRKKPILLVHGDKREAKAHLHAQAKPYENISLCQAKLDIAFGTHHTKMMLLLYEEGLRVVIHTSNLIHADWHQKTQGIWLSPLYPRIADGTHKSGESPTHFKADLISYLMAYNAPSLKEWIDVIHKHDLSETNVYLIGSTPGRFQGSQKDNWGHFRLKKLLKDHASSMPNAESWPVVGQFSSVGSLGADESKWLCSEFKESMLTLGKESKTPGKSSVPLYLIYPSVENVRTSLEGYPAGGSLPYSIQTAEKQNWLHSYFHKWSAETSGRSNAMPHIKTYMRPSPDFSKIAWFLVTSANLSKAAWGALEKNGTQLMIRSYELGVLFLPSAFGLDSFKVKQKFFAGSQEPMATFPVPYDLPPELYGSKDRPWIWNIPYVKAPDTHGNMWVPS
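E. coli-derived human Tdp1, 1 nM final. Cpd preinc 15 min RT; substrate 15 nM final, 5 min RT; AS bead mix 10 ug/ml final, 10 min RT. Signal loss = tyrosine-FITC cleavage. No-enzyme wells = max signal.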
HepG2 viability = counter-screen for TGF-b inhibitors: cytotoxicity in HepG2 cells; HepG2 CAGA-GFP viability, ATP luminescence, 18 h; Potency, µM (doses to about 46.1 µM), inactives show top-dose activity change, negative = cytotoxicity, actives largely listed as cytotoxic; 410,000 tested, 0.76% active; AID 588856; further: potency means the concentration at half of the fitted maximal effect
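HepG2 CAGA-GFP cells (1000/well, DMEM with 1% FBS) received compound, then TGF-beta at 500 pg/mL final, and were incubated 18 hours at 37 degrees C. Viability was read by CellTiter-Glo luminescence. Media-only wells were set as complete cell-killing and DMSO as no toxicity.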
DT40 TDP1 CPT = DT40-hTDP1 cell growth loss with CPT; chicken DT40 Tdp1-/-;hTDP1 cells + 20 nM CPT, ATP luminescence, 48 h; 420,000 tested, 12% active; Potency, µM (highest dose often 46.2 µM), for inactives: at the highest dose activity change, negative = growth inhibition, hits mostly inhibitors; further: potency means the concentration at half of the fitted maximal effect; on the % scale 0 is the no-effect control and ±100 the full control effect; nearly all actives have a fitted effect of over 55% in size
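Chicken DT40 Tdp1-/- cells complemented with human TDP1, 400 cells/well, exposed to compounds plus 20 nM camptothecin for at least 48 h at 37 C; viability read as ATP content by CellTiter-Glo luminescence.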
IL1B secr inh = inhibitors of inflammasome signaling (IL-1 beta secretion) | THP-1 LPS/ATP IL-1B secretion, AlphaLISA, 16 h; hits give low values | 360,000 tested, 4.7% active | activity change, % at 57.5 µM | AID 743279; in the data active means activity change below about -50%; inconclusive means mostly about -30% to -49%; further: on the % scale 0 is the no-effect control and ±100 the full control effect
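THP-1 cells pretreated 1 hr with compounds (up to 57.5 uM final), then stimulated with LPS (250 ng/mL final) plus ATP (1.25 mM final); secreted IL-1B measured by AlphaLISA after 16 hr, decreased signal indicating inhibition.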
TGFb inhibitor = TGF-b pathway inhibition. Potency, µM (doses to about 46.1 µM), inactives show at the top dose activity, negative = inhibition, hits mostly inhibitors. AID 588855. HepG2 CAGA-GFP TGF-b/SMAD3 reporter, GFP fluorescence, 18 h; TGF-beta stimulated, 500 pg/mL final. 410,000 tested, 1.2% active; further: potency means the concentration at half of the fitted maximal effect; on the % scale 0 is the no-effect control and ±100 the full control effect; nearly all actives have a fitted effect of over 65% in size
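Per well, imaged GFP fluorescence of HEPG2 CAGA-GFP cells gives the signal; cells get compound, then TGF-beta (500 pg/mL final), 18 h at 37 degrees C; %Activity versus -TGF-beta and +DMSO controls.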
Starred values were filed as active, the others as inactive; ? = inconclusive; / = no result given; ! = not active in a repeat; [ ] = remark or other dose. Unless noted, the call rests on the fitted dose curve; in most records, active means well fitted curve in the direction sought with a large enough effect; inconclusive means small, poorly fitted or top-dose-only effect, or another doubt; inactive means no such curve, though single readings can be large; an effect the other way counts as inactive or inconclusive.

SMILES	TDP1 cell noCPT	TDP1 inh	HepG2 viability	DT40 TDP1 CPT	IL1B secr inh	TGFb inhibitor
O=C(NC12CC3CC(CC(C3)C1)C2)c1cc(F)c(F)c(F)c1F	?	/	-14%	?	3	11%
CCN(CC)S(=O)(=O)c1cccc(C(=O)Nc2cc(C)cc(C)c2)c1	?	-1%	-43%	?	-9	-7%
O=C(N/N=C/c1ccccn1)c1ccncc1	11%	/	3%	2%	-2	7%
COc1ccc(-c2[nH]c3ccccc3c2SCCNC(=O)c2cc(OC)c(OC)c(OC)c2)cc1	3.7µM*	3%	-49%	5.2µM*	/	?
CCNC(=O)C1(C)CCN(Cc2ccc(OC(F)(F)F)cc2)C1 (centres undefined)	-26%	/	-16%	-24%	0	-7%
COCOCCn1cc(CN2CCS(=O)(=O)N(Cc3ccc(-c4ccc(Cl)nc4)cc3)C(CC(C)C)C2=O)nn1 (centres undefined)	?	/	-31%	?	-7	-2%
CN(C)S(=O)(=O)c1cccc(NC(=O)CSc2ncnc3ccccc23)c1	18µM*	4%	-40%	21µM*	-100*	?
CCOC(=O)N1CCC(NC(=O)C2CCN(c3nc(-c4ccc(OC)cc4)no3)CC2)CC1	4.1µM*	4%	-3%	?	11	-12%
CCOC(=O)C1CCN(S(=O)(=O)c2ccc(NC(=O)OC)cc2)CC1	-11%	7%	-2%	-7%	13	4%
O=C(Nc1ccncc1)Nc1cccc(Cl)c1Cl	?	3%[56.1 µM]	-58%	23µM*	-22	-28%
COC(=O)c1cc(NC(=O)c2cc(-c3ccc(Cl)cc3)oc2C(F)(F)F)ccc1N1CCOCC1	18µM*	2%	-29%	?	?	?
CCOC(=O)c1c(NC(=O)C2c3ccccc3Oc3ccccc32)sc(C)c1CC	-6%	0%	1%	12%	/	-12%
CCC(C)NC(=O)Cn1c(=O)n(CCCC(=O)NCc2ccc(C)cc2)c(=O)c2ccccc21 (centres undefined)	-16%	-2%[12.3 µM]	1%	-5%	/	-8%
Cc1ccc(C(=O)Nc2ccccc2C(=O)O)cc1S(=O)(=O)Nc1ccc(Br)cc1	?	/	-1%	-16%	16	?
CCOC(=O)c1ccc(CN2CCCC(C)(C(=O)NCCOC)C2)cc1 (centres undefined)	?	/	-24%	?	22	-1%
CCOC(=O)Cc1csc(NC(=O)c2cnc3sc(C)cn3c2=O)n1	21µM*	1%	-14%	?	21	-17%
COCCN1Cc2cccc(C(=O)Nc3ccc(C)cc3)c2C1=O	?	8%	-20%	-28%	-68*	1%
CN1CCN/C1=C(/C(Cl)=C(Cl)Cl)[N+](=O)[O-]	23µM*	5%	12%	12µM*	-19	11%
CCCCNc1nnc(Cc2ccc(Cl)cc2)c(=O)[nH]1	-12%	/	-4%	-29%	0	-12%
O=C(CNC1CCCCC1)Nc1cccc(C(F)(F)F)c1	-2%	3%	8%	-1%	-77*	0%
COc1ccc(CN2[C@@H](CC(C)=O)c3ccc(/C=C/C(C)=O)cc3S2(=O)=O)cc1	9.2µM*	/	11µM*!	7.3µM*	-102*	?
COC(=O)c1c(C)[nH]c(O)c1C=Nc1ccc(C(C)C)cc1	18µM*	4%	-40%	?	-101*	-7%
CCOCCn1ccc2c(OCC(=O)NCc3ccc(F)cc3)cccc2c1=O	-27%	-3%	1%	-22%	/	-10%
O=Nc1c(O)[nH]c2ccc(Cl)c(Cl)c12	?	/	-7%	?	-95*	18%
CC(=O)Nc1ccc(-c2csc(NCCc3ccccc3)n2)cc1	?	/	-14%	?	?	?
SMILES	TDP1 cell noCPT	TDP1 inh	HepG2 viability	DT40 TDP1 CPT	IL1B secr inh	TGFb inhibitor
N#Cc1c(N2CCCC(O)C2)nc(N)c2c(N)nc3c(c12)CC(=O)N3C12CC3CC(CC(C3)C1)C2 (centres undefined)	18µM*	-1%	-2%	16µM*	9	-4%
C=C(C(C)=O)C(O)c1cccc(Br)c1 (centres undefined)	/	1%	/	/	/	/
Cc1ccc(NC(=O)CSc2nc3nccnc3c(=O)n2CCc2c[nH]c3ccccc23)cc1C	12µM*	3%	-8%	13µM*	/	-27%
O=C(CNC(=O)c1ccncc1)N/N=C/c1cc(Br)ccc1OCc1ccccc1	?	7%	-8%	?	?	?
COc1ccc(COc2ncnc3ccc(Br)cc23)cc1F	-29%	-3%	7%	-5%	-65*	-13%
Cc1cccc(NC(c2ccc(O)cc2)c2ccc3ccc(C)nc3c2O)n1 (centres undefined)	16µM*	1%	-28%	23µM*	-71*	?
COc1ccccc1N1CCN(c2nc3ccc(C)cc3n3nnnc23)CC1	7%	6%	-4%	10%	/	-20%
Cc1ccccc1CNC(=O)Cn1ccc2cc(S(=O)(=O)N3CCCCC3)ccc21	?	3%	-16%	?	/	-25%
CCOc1ccc2c(c1)sc1nc(=O)n(-c3ccc(Cl)c(Cl)c3)c(=O)n12	-12%	/	-25%	-6%	/	-3%
Cc1cc(C)c2nc(N3CCCC(C(=O)NCc4ccccc4F)C3)sc2c1 (centres undefined)	?	-3%	-25%	?	/	?
COC(=O)C1=C(C)NC(=O)/C1=C\c1cc(C)n(-c2cc(C)cc(C)c2)c1C	?	10%	4%	?	-60*	?
CCS(=O)(=O)N1CCC2(CC1)OC(=O)C(C)=C2C(=O)NCc1ccccc1C	4%	0%	-3%	?	/	-10%
CCc1ccc(C(=O)NNC(=O)c2cccc(S(=O)(=O)N3CCN(C)CC3)c2)cc1	-14%	5%	-20%	2%	15	?
O=[N+]([O-])c1nccn1CCCCCCCCCCCN1CCOCC1	?	/	-29%	?	-1	-23%
